Reference: PubChem BioAssay
Calls of active or inactive are those of the source.

Experiments:
[1] = binders of probe aFSTL3 on microarray, primary screen, stem cell growth factor project, biochemical, small-molecule microarray, fluorescence 635/667 (AID 1064); settings: higher = more signal;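 also: measures binding of the biotinylated anti-FSTL3 antibody to printed compounds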
[2] = binders from COS7 lysate, DM2A8 probe, primary screen, torsin A project, cell lysate, small-molecule microarray, fluorescence 635/667 (AID 1065); settings: higher = more signal, COS7 lysate expressing mutant human TOR1A
[3] = binders of probe aFGF2 on microarray, primary screen, stem cell growth factor project, biochemical, small-molecule microarray, fluorescence 635/667 (AID 1067); settings: higher = more signal;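 also: measures binding of biotinylated aFGF2 protein to printed compounds on slides; z-score merges feature fluorescence and signal-to-noise across triplicate slides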
[4] = binders of probe aFGF10 on microarray, primary screen, stem cell growth factor project, biochemical, small-molecule microarray, fluorescence 635/667 (AID 1071); settings: higher = more signal;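 also: score merges 667 nm spot intensity and signal to noise from triplicate slides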
[5] = target: Neurogenic locus notch homolog protein 2 (Homo sapiens) (UniProt Q04721); test: Notch2 binders on small-molecule microarrays, primary screen, biochemical, small-molecule microarray, 635 nm fluorescence, stem cell growth factors (AID 1073); settings: Notch2 binding, higher = more signal
Neurogenic locus notch homolog protein 2 (Homo sapiens), sequence (Q04721 whole entry, looked up, canonical isoform): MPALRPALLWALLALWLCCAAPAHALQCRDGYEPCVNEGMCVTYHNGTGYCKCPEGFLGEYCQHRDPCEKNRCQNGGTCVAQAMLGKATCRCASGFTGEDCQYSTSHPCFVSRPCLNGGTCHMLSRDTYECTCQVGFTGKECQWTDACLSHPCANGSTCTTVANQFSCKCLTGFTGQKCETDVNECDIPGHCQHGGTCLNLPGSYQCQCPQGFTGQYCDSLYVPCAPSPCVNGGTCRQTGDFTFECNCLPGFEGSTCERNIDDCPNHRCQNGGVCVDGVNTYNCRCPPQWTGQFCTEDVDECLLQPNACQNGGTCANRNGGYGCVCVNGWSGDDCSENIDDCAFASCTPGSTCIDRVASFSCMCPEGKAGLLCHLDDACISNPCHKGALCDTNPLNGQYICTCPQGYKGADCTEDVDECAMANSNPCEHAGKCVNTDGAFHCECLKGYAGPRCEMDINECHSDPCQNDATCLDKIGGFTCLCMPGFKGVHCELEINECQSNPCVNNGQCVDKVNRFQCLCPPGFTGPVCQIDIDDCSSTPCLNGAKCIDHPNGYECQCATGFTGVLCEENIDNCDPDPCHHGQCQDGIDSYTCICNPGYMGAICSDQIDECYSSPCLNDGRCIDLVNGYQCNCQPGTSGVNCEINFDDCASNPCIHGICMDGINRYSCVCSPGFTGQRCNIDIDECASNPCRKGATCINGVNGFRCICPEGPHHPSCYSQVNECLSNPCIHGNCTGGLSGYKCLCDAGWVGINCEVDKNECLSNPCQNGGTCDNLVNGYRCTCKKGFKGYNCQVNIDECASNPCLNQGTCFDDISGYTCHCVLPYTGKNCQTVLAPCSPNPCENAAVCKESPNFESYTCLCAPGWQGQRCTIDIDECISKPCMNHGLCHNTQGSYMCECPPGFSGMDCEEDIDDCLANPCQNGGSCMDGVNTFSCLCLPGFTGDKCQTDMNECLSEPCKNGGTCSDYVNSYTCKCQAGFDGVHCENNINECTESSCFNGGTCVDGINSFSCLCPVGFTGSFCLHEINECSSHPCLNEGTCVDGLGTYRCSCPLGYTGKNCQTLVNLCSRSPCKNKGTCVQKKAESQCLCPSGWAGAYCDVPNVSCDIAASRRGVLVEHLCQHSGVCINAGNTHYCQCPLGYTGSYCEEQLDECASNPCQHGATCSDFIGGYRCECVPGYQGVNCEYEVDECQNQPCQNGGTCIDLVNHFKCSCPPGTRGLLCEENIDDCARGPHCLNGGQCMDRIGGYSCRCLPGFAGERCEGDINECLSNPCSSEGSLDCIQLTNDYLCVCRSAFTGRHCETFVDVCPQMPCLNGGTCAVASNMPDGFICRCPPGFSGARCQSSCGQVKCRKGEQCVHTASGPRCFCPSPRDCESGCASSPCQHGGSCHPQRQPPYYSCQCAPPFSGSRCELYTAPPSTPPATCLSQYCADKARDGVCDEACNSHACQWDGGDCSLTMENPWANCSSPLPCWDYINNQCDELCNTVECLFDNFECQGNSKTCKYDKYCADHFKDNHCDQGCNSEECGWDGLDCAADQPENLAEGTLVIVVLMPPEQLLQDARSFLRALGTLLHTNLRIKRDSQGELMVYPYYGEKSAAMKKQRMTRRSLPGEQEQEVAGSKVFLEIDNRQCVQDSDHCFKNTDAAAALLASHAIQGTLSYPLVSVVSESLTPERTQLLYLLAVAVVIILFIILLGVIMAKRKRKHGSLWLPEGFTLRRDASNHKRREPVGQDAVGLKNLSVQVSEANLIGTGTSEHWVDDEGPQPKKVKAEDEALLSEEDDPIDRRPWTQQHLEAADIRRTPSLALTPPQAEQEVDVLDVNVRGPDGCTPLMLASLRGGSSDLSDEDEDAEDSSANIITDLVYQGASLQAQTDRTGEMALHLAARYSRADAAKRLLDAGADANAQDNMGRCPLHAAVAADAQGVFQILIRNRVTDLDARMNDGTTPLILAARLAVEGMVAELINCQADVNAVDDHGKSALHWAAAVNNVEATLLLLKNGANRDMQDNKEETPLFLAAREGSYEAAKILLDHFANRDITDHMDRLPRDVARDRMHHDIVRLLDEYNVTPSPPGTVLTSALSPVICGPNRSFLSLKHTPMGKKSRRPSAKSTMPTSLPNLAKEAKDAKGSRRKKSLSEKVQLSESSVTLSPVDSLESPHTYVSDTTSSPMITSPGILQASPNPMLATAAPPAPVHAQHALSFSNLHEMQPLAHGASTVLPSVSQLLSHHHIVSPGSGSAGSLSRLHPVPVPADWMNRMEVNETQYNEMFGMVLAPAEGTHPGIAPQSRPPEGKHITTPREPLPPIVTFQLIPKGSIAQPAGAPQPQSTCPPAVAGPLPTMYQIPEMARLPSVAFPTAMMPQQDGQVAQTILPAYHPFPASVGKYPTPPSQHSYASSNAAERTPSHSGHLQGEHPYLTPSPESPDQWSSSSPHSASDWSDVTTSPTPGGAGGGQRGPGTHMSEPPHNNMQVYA

[6] = target: Pro-neuregulin-1, membrane-bound isoform (Homo sapiens) (UniProt Q02297); test: NRG1 binders on small-molecule microarrays, primary screen, psychiatric disease protein project, biochemical, small-molecule microarray, fluorescence 635/667 (AID 1075); settings: NRG1 binding, 635 nm fluorescence, higher = more signal;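 also: score combines 667 nm spot fluorescence with signal to noise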
Pro-neuregulin-1, membrane-bound isoform (Homo sapiens), sequence (Q02297 whole entry, looked up, the tested form may be a part, canonical isoform): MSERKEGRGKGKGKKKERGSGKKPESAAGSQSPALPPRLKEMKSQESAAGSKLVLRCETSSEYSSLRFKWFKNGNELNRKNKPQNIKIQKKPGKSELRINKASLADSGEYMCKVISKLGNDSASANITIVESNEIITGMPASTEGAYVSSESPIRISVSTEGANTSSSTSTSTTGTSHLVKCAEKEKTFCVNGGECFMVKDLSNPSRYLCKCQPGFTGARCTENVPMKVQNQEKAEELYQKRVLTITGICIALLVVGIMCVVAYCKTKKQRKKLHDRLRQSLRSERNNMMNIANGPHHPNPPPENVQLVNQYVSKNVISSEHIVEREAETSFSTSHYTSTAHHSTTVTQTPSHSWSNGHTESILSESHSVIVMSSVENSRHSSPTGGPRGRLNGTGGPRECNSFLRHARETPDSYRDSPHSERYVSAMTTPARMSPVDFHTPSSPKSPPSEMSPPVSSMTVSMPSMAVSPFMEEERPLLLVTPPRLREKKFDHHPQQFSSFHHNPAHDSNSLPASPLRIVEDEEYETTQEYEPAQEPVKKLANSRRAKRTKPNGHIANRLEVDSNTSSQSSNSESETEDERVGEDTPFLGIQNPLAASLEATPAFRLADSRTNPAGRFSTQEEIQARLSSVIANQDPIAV

[7] = tested on: Neuregulin-1 EGF-like domain; test: binders of neuregulin-1 EGF-like domain, primary screen, biochemical, small-molecule microarray, 635 nm fluorescence (AID 1081); settings: small-molecule microarray binding, higher = more signal;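 also: binding of the protein to compounds printed on small-molecule microarray slides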
[8] = FRG1 promoter luciferase signal modulators, primary screen, FRG1 inhibition for FSHD, cell-based, C2C12 myotubes, firefly/Renilla luciferase, luminescence (AID 1084); settings: higher = more signal, called active from +8 up or from −8 down
[9] = binders of probe aFST on microarray, primary screen, stem cell growth factor project, biochemical, small-molecule microarray, fluorescence 635/667 (AID 1086); settings: higher = more signal;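 also: score merges 667 nm fluorescence with signal-to-noise of each printed compound spot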
[10] = binders of probe aHhip on microarray, primary screen, stem cell growth factor project, biochemical, small-molecule microarray, fluorescence 635/667 (AID 1087); settings: higher = more signal;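 also: score merges spot fluorescence at 667nm with spot signal to noise ratio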
[11] = tested on: PRMT1 (protein arginine N-methyltransferase 1); test: PRMT1 binders on small-molecule microarrays, primary screen, biochemical, small-molecule microarray, 635 nm fluorescence (AID 1088); settings: small-molecule microarray binding, higher = more signal;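 also: binding of Prmt1 protein to compounds spotted on small-molecule microarray slides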
[12] = yeast growth modulation, basal conditions, primary screen, YJM789 clinical isolate, OD600, 24 h (AID 1089);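 also: growth of clinical yeast isolate S. cerevisiae YJM 789 seeded 1000 cells per well; test concentration not given here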; settings: S. cerevisiae YJM789 growth, higher = more signal, called active from +8 up or from −8 down
[13] = fission yeast growth modulation, primary screen, strain 972, OD600, 24 h, no modulator (AID 1090);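 also: basal condition with compound alone and no growth modifier present; test concentration not given here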; settings: S. pombe 972 growth, higher = more signal, called active from +8 up or from −8 down
[14] = S. cerevisiae growth modulation with rapamycin, primary screen, strain BY4716, OD600, 96 h (AID 1091); settings: higher = more signal, called active from +8 up or from −8 down; also: test concentration not given here
[15] = target: Torsin-1A-interacting protein 2 (Homo sapiens) (UniProt Q8NFQ8); test: LULL1 binders on small-molecule microarray, primary screen, cell lysate, human LULL1 lysate, 635/667 nm fluorescence (AID 1092); settings: hLULL1 lysate binding, 635 nm fluorescence, higher = more signal;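 also: probe is lysate of COS7 cells overexpressing human LULL1; score merges per-feature 667 nm fluorescence with signal-to-noise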
Torsin-1A-interacting protein 2 (Homo sapiens), sequence (Q8NFQ8 whole entry, looked up): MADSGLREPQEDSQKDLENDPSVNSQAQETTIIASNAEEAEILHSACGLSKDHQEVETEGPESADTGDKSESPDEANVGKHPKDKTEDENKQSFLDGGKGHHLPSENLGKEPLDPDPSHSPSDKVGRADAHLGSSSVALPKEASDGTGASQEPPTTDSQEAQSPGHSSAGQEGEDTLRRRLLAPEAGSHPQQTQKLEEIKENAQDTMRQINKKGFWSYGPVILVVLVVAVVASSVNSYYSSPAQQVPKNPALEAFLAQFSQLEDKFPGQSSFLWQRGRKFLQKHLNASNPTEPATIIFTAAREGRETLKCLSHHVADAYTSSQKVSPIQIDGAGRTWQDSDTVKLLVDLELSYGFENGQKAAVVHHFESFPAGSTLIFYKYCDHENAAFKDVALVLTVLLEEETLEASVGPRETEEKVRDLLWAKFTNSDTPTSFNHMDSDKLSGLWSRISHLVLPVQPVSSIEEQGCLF

[16] = E. coli growth modulation, two-sided OD650, primary screen, E. coli filamentation project, strain DRC41, 24 h (AID 1093); settings: OD650, 24 h, higher = more signal, called active from +8 up or from −8 down;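 also: MC1000 strain lacking acrAB efflux and sulA so SOS filamentation is blocked; test concentration not given here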
[17] = small-molecule microarray binders of probe aLefty2, primary screen, biochemical, biotinylated probe, 635/667 nm fluorescence (AID 1094); settings: higher = more signal;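 also: score merges spot fluorescence near 667 nm with spot signal-to-noise ratio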
[18] = tested on: Noggin (protein binding on small-molecule microarray); test: Noggin binders on small-molecule microarray, primary screen, biochemical, 635/667 nm fluorescence (AID 1095); settings: 635 nm fluorescence, higher = more signal;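 also: score merges 667 nm feature fluorescence with signal to noise over triplicate slides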
[19] = target: Neurogenic locus notch homolog protein 3 (Homo sapiens) (UniProt Q9UM47); test: NOTCH3 binders on small-molecule microarray, primary screen, biochemical, 635/667 nm fluorescence (AID 1096); settings: NOTCH3 binding, 635 nm fluorescence, higher = more signal
[20] = small-molecule microarray binders of probe aEGFR, primary screen, biochemical, biotinylated probe, 635/667 nm fluorescence (AID 1097); settings: higher = more signal;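 also: probe is a biotinylated anti-EGFR antibody binding compounds printed on slides; score combines fluorescence near 667 nm and signal to noise of each spot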

| Compound | composite z-score [1] | composite z-score [2] | composite z-score [3] | composite z-score [4] | composite z-score [5] | composite z-score [6] | composite z-score [7] | z-score [8] | composite z-score [9] | composite z-score [10] | composite z-score [11] | z-score [12] | z-score [13] | z-score [14] | composite z-score [15] | z-score [16] | composite z-score [17] | composite z-score [18] | composite z-score [19] | composite z-score [20] |
| --- | --- | --- | --- | --- | --- | --- | --- | --- | --- | --- | --- | --- | --- | --- | --- | --- | --- | --- | --- | --- |
| COc1ccc(-c2nc(-c3ccccc3)c3c(c2C)CO[Si]3(C(C)C)C(C)C)cn1 | -0.367 | 0.0662 | -0.087 | 0.296 | 0.296 | -0.199 | -0.196 | 0.702 (inactive) | -0.0377 | 0.176 | 0.569 | -0.195 (inactive) | -0.391 (inactive) | -0.0892 (inactive) | 0.498 | -1.5 (inactive) | -0.162 | 1.09 | 0.0188 | 0.0361 |
| CCCCCCc1nc(C2CC2)cc2c1[Si](C(C)C)(C(C)C)O[C@H]2c1ccccc1 | 0.0483 | 0.122 | -0.0286 | 0.698 | 0.516 | -0.37 | -0.903 | -0.136 (inactive) | 0.177 | -0.0618 | -0.147 | -0.746 (inactive) | -0.575 (inactive) | -0.513 (inactive) | -0.624 | -1.28 (inactive) | -0.0798 | 0.639 | 0.356 | 0.0122 |
| Cc1ccc(S[C@]2(C(=O)NCC(F)(F)F)CC(=O)N(Cc3ccccc3)[C@@H]2c2ccc(CO)cc2I)cc1 | 0.512 | 0.156 | -0.0502 | 0.284 | 0.0341 | 1.82 | 0.923 | -0.646 (inactive) | 0.164 | -0.236 | 0.29 | -3.01 (inactive) | -2.23 (inactive) | 0.854 (inactive) | 1.62 | -0.161 (inactive) | 0.496 | -0.315 | 0.233 | -0.118 |
| COc1ccc([Si](C)(C)[C@@H]2[C@@H](CC(=O)N(CCO)Cc3ccccc3)O[C@]3(C(=O)N(Cc4cccc(N5C(=O)c6cccc7cccc5c67)c4)c4ccccc43)[C@H]2C)cc1 | -0.143 | 0.167 | -0.105 | 0.409 | -0.127 | 0.442 | 0.763 | -1.05 (inactive) | 0.116 | -0.0193 | 0.737 | 0.121 (inactive) | -0.534 (inactive) | 2.09 (inactive) | 0.36 | 2.11 (inactive) | -0.259 | 1.33 | 0.455 | -0.115 |
| CC(=O)NCCCC[C@@H]1NC(=O)[C@@H]2C[C@H](C(=O)NCCCC[N+](C)(C)C)[C@H](c3ccc(O)cc3)N2C1=O | -0.235 | 1.74 | 0.0056 | 0.88 | -0.188 | 1.21 | 1.19 | 1.32 (inactive) | 0.177 | 0.224 | 1.54 | 0.305 (inactive) | -0.266 (inactive) | -1.29 (inactive) | 1.46 | 0.0855 (inactive) | -0.0774 | 1.36 | 1.09 | -0.0131 |
| COc1ccc([Si](C)(C)[C@@H]2[C@@H](CC(=O)N3Cc4ccccc4C[C@H]3CO)O[C@]3(C(=O)N(C)c4ccccc43)[C@H]2C)cc1 | 0.279 | 0.56 | 0.0331 | 0.686 | 0.356 | 0.969 | 1.22 | -4.24 (inactive) | 0.714 | 0.202 | 1.53 | -0.912 (inactive) | 0.256 (inactive) | 1.86 (inactive) | 1.83 | -0.0789 (inactive) | 0.279 | 1.84 | 1.11 | -0.0052 |
| CC(C)(C)N1CC=CC23O[C@@H]4C=CCCOC(=O)C4[C@H]2C(=O)N(CCO)[C@@H]3C1=O (stereo not given in full) | -0.0666 | -0.46 | -0.132 | -0.133 | -0.717 | 0.767 | 1.48 | 0.22 (inactive) | -0.474 | -0.236 | 0.13 | -0.125 (inactive) | -0.229 (inactive) | -0.0913 (inactive) | -1.67 | 0.976 (inactive) | -0.267 | -0.365 | -0.696 | -0.112 |
| CC(C)(C)OC(=O)CC[C@]1(C(=O)NCc2ccccc2)N=C(c2ccc(OCCCO)cc2)O[C@H]1c1ccccc1CN=[N+]=[N-] | -0.0386 | 0.357 | 0.119 | 0.618 | 1.55 | 1.22 | 1.31 | -2.07 (inactive) | 1.48 | -0.0296 | 1.54 | 0.133 (inactive) | 0.0256 (inactive) | 0.176 (inactive) | 3.46 | 0.868 (inactive) | 0.214 | 1.2 | 1.05 | 0.134 |
| CC(c1ccccc1)C(O)C1C=CC2C(=O)N(c3ccccc3)C(=O)C2N1Nc1ccc([N+](=O)[O-])cc1 (stereo not given) | -0.263 | 0.031 | -0.0265 | 0.772 | 1.62 | 1.58 | 1.11 | -1.32 (inactive) | 0.745 | -0.166 | 1.07 | 0.197 (inactive) | 1.58 (inactive) | 1.78 (inactive) | 3.55 | 0.1 (inactive) | 0.0249 | 0.361 | 1.09 | -0.027 |
| [N-]=[N+]=Nc1ccccc1C[C@]1(C(=O)N2CCOCC2)N=C(c2ccc(OCCCO)cc2)O[C@H]1c1ccccc1 | 0.747 | 1.49 | 0.17 | 0.983 | 1.48 | 1.13 | 1.23 | -1.62 (inactive) | 1.29 | 0.348 | 1.55 | 0.491 (inactive) | -8.46 (active) | 1.42 (inactive) | 2.69 | 1.94 (inactive) | 0.178 | 0.593 | 0.871 | 0.134 |
| COc1ccc(CCNC(=O)[C@@H]2c3ccccc3C(=O)N(Cc3cc(C(F)(F)F)cc(C(F)(F)F)c3)[C@H]2c2ccc(CO)cc2)cc1 | 0.0967 | -0.138 | -0.123 | -0.0803 | -0.181 | 0.568 | 0.993 | -0.188 (inactive) | -0.135 | -0.236 | 1.41 | 0.279 (inactive) | -0.381 (inactive) | 0.848 (inactive) | 2.16 | -0.0332 (inactive) | -0.237 | 1.07 | 0.365 | -0.167 |
| C=C(/C(=C/C[C@H](OC(C)=O)c1cccc(OCCO)c1)c1cnc2ccccc2c1)C(C)C | -0.104 | 0.21 | -0.108 | 0.459 | 1.56 | 0.35 | 0.914 | -0.127 (inactive) | -0.241 | -0.0618 | 0.684 | 1.9 (inactive) | -0.3 (inactive) | 1.35 (inactive) | 1.03 | 0.172 (inactive) | -0.0888 | 0.608 | 0.778 | 0.386 |
